Consider 27 compounds from PubChem BioAssay.

Activity calls are given as the source filed them.

The experiment deals with Luciferin 4-monooxygenase (Photinus pyralis) (UniProt P08659). Put plainly: firefly luciferase enzyme inhibitors, primary screen, biochemical, luminescence, purified enzyme, 2006 set (AID 1141).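 Note: cell-free assay with purified firefly luciferase at 100 ng per well in PBS; test concentration not given here.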 The conditions noted are these: SteadyGlo luminescence, 30 min, higher = more signal, called active from +8 up or from −8 down.
Chain of Luciferin 4-monooxygenase (Photinus pyralis) (P08659 whole entry, looked up): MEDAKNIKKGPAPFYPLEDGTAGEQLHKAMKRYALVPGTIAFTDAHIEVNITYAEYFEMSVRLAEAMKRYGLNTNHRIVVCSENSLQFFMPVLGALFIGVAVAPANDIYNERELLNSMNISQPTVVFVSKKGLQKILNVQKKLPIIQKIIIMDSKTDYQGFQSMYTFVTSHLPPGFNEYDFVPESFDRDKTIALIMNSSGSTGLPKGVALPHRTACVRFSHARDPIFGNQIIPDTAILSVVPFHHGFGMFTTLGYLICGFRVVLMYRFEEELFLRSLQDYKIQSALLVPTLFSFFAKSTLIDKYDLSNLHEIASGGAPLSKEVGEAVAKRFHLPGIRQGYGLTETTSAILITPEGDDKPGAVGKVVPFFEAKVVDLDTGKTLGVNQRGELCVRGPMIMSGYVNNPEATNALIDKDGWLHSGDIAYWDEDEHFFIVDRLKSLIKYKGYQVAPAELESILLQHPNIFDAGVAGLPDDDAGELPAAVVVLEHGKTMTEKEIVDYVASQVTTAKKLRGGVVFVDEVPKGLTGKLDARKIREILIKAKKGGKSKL
With `O=C(CS)NCCCCCNC(=O)[C@@H]1C[C@@H]2C(=O)N3CCC[C@H]3C(=O)N2[C@@H]1c1cccc(OCCO)c1`, the z-score is -1.38 (inactive).
Regarding `C=C(C)c1cc2c(c(CCCCCC)n1)[Si](C(C)C)(C(C)C)OC2`, the z-score was 0.903 (inactive).
With `CCCCC(O)C1C=CC2C(=O)N(c3ccccc3)C(=O)C2N1Nc1ccc(C(C)C)cc1` (configuration not stated) the figure was -1.46 (inactive).
For the compound `COCCOC(=O)N1C(=O)[C@@]2(c3cc(C#CC4=CCCCC4)ccc31)[C@H](c1ccc(OCCO)cc1)N1[C@H](c3ccccc3)[C@H](c3ccccc3)OC(=O)[C@H]1[C@@H]2C(=O)N1CCN(c2ncccn2)CC1`, the z-score was -2.01 (inactive).
Under `C=C(COC)/C(=C/C[C@H](OC(C)=O)c1ccc(OCCO)cc1)c1cc(C(=O)OC)ccc1OC` stands -1.71 (inactive); under `CC1CC/C=C\[C@H]2OC34C=CCN(c5ccc(Cl)cc5)C(=O)[C@H]3N(CCCCCO)C(=O)[C@]4(C)C2C(=O)O1` (some centres not stated), -0.535 (inactive).
Turning to `CN1C(=O)C2C=CC(C(O)c3cccc(O)c3)N(Nc3ccccc3)C2C1=O` (configuration not stated), the z-score is 0.991 (inactive).
As to `O=C1NC(=O)C2C1C=CC(C(O)c1c(F)cccc1Cl)N2Nc1ccc(Cl)cc1Cl` (configuration not stated), the z-score was 0.231 (inactive).
In the case of `COc1ccc([Si](C)(C)[C@@H]2[C@@H](CCO)O[C@]3(C(=O)N(Cc4ccc(N5CCCCC5=O)cc4)c4ccccc43)[C@H]2C)cc1`, the z-score was -1.24 (inactive).
Consider `C=CCC(OC(C)=O)[C@@H]1[C@@H](N(Cc2cc3ccccc3o2)C(=O)c2ccc(C)cc2)c2cc(OCCCO)ccc2N1C(=O)Cc1ccc(OC)cc1` (some centres not stated), for which the z-score was -1.37 (inactive).
Regarding `CCOc1cc(C(O)C2C=CC3C(=O)N(C)C(=O)C3N2Nc2ccccc2)ccc1O` (configuration not stated), the z-score was -1.2 (inactive).
Regarding `O=C(CS)NCCCCCCNC(=O)[C@H]1C[C@H]2C(=O)N[C@@H](Cc3ccccc3)C(=O)N2[C@H]1c1ccc(O)cc1`, the z-score is -1.17 (inactive).
With `CC(c1ccccc1)C(O)C1C=CC2C(=O)N(c3ccccc3)C(=O)C2N1Nc1ccc([N+](=O)[O-])cc1` (configuration not stated) the figure was 1.58 (inactive).
With `COc1ccccc1CN1C(=O)c2ccccc2[C@@]2(Cc3ccccc3N(CC(F)(F)F)C2=O)[C@@H]1c1ccc(CO)cc1`, the z-score is 0.962 (inactive).
Turning to `COC(=O)C(CC#Cc1ccc2c(c1)[C@]1(C(=O)N2)[C@H](C(=O)N2CCN(c3ncccn3)CC2)[C@H]2C(=O)O[C@H](c3ccccc3)[C@H](c3ccccc3)N2[C@@H]1c1ccc(OCCO)cc1)C(=O)OC`, the z-score is -1.22 (inactive).
For the compound `[N-]=[N+]=Nc1ccccc1[C@@H]1OC(c2ccc(OCCCO)cc2)=N[C@]1(Cc1ccccc1)C(=O)NCC(O)CO` (some centres not stated), the z-score is -4.93 (inactive).
In the case of `Cc1cc(C)c(C(O)C2C=CC3C(=O)NC(=O)C3N2Nc2ccc(Cl)cc2Cl)c(C)c1` (configuration not stated), the z-score is -1.43 (inactive).
Take `COC(=O)c1c2oc(c1C(=O)OC)C(=O)N(Cc1ccccc1)Cc1cn(nn1)C[C@H](Cc1ccccc1)NC(=O)N[C@H](CO)CC2`: the z-score was 0.978 (inactive).
With `C=CCNC(=O)[C@H]1[C@@H]2C(=O)O[C@@H](c3ccccc3)[C@@H](c3ccccc3)N2[C@@H](c2ccc(O)cc2)[C@]12C(=O)N(C(=O)OCCOC)c1ccccc12` the figure was -0.109 (inactive); with `O=C1C=C(c2ccccc2)C(=O)c2ccc([C@H]3Oc4ccccc4S(=O)(=O)N4CCC[C@@H]34)cc21`, -2.04 (inactive).
Under `Cc1ccc(S[C@]2(C(=O)NCC(F)(F)F)CC(=O)N(C3CCCCC3)[C@@H]2c2ccc(CO)cc2I)cc1` stands -0.691 (inactive).
As for `COc1ccc(C#Cc2ccc3c(c2)[C@]2(C(=O)N3)[C@H](c3ccc(O)cc3)N3[C@H](c4ccccc4)[C@H](c4ccccc4)OC(=O)[C@H]3[C@@H]2C(=O)O)cc1`, the z-score was -1.37 (inactive).
Consider `COC(=O)[C@@]1(Cc2ccc(OC)cc2)[C@@H]2C(=CC(=O)[C@H]2CC(=O)C(=O)N(C)C)CN1C(=O)c1ccccc1`, for which the z-score was 2.12 (inactive).
For the compound `CCOC(=O)c1ccc(NC(=O)O[C@H]2[C@H](OC(=O)Nc3ccc4c(c3)OCO4)[C@H](OC(=O)Nc3ccc4c(c3)OCO4)[C@@H](OC)O[C@@H]2CO)cc1`, the z-score was -9.03 (active).
On to `C=CCN1Cc2ccccc2[C@H]2OC(c3ccc(OCCCO)cc3)=N[C@@]2(CC=C)C1=O`, for which the z-score was -0.107 (inactive).
Consider `CN(C)CCCNC(=O)[C@@]1(C)c2ccccc2C(=O)N(Cc2ccccc2)[C@H]1c1ccc(CO)cc1`, for which the z-score was -0.0692 (inactive).
Under `CCCCCCCCCCC(O)C1C=CC2C(=O)N(C)C(=O)C2N1NC(=O)OC(C)(C)C` (configuration not stated) stands -1.33 (inactive).
